The target in this experiment is AMP-activated protein kinase, AMPK (Homo sapiens) (UniProt P54646+O43741+P54619+Q9UGJ0+Q9Y478+Q13131+Q9UGI9). Description: AMP-dependent Kinase enzyme assay. An in vitro enzyme assay that detects ADP turnover that is directly proportional to AMPK activity. This uses naive AMPK that is activated during the assay with MK-8722. It is filed as functional. Set-up: scale not given: direction of the effect not stated beside the values. Conditions: 30 µM.
For `Cc1cc(N2Cc3cnn(CCO)c3C2)nc(-c2ccccc2)n1`, the Percent Effect was found to be 4.37%.
With `Cc1ccc(F)c2c1N(C(=O)c1ccc(S(C)(=O)=O)cc1)CCC2` the figure was 0.782%; with `CCn1cc(CNCCNc2ncc(Cl)cc2Cl)cn1`, 4.84%; with `CNC(=O)c1cn2cc(-c3ccc(F)cc3)n(CC=C(C)C)c(=O)c2n1`, 3.81%.
With `O=C(NCCN1CCOC1=O)c1cnc(-c2cccnc2)nc1` the figure was -1.72%.
With `O=C(CCc1nc(-c2ccsc2)no1)NCC1CCN(C2CC2)C1` (stereo not given) the figure was 1.07%; with `Nc1ccc(C(=O)N2CCC(Oc3cccc(C(F)(F)F)c3)CC2)cn1`, 6.7%; with `CCc1nccn1CC1CCCN1S(=O)(=O)N1CCCOCC1` (stereo not given), 15.2%.
In the case of `CCc1cccc(C)c1NC(=O)NCCCN(CC)S(C)(=O)=O`, the Percent Effect worked out at 22.2%.
Take `O=C(NCCc1nccs1)N1CCC(n2cccc2)CC1`: the Percent Effect was -2.66%.
With `Cc1nc2c(c(=O)[nH]1)CN(C(=O)CC[C@@H]1CCCN3CCCC[C@H]13)C2` the figure was 16.1%; with `CC(NCc1cccc(NC(=O)C2CCCCC2)c1)c1cnn(C)c1` (stereo not given), 4.61%.
The same measure for `Cc1cc(=O)n(CCNC(=O)c2ccccc2Cl)cn1`: -4.73%; for `O=C(NCC1CCS(=O)(=O)C1)N(Cc1ccco1)C1CC1` (stereo not given): -4.86%; for `CC(C)(C)c1nc(CC(=O)Nc2cnccc2O)cs1`: -0.224%.
The same measure for `CCOc1ccc(CN(C)C(=O)c2nc(N3CCCC3)ncc2Cl)cc1`: -1.93%; for `CCN(CC)S(=O)(=O)NCC1Cc2ccccc2O1` (stereo not given): -0.544%.
On to `Cc1noc(C2CCCN(Cn3cc(Cl)cn3)C2)n1` (stereo not given), for which the Percent Effect was found to be 10.4%.
The same measure for `CN(C)C1CCN(c2cc(-c3ccccc3)nc3ccnn23)C1` (stereo not given): -0.347%; for `Cc1nn(C)c(C)c1-c1ccc(=O)n(C(C)C(=O)NC2CCCC2)n1` (stereo not given): 9.03%.
The same measure for `Cn1ncc2c1CCCC2NCc1ccc(OCc2cccnc2)cc1` (stereo not given): 2.53%; for `CCN(CCNS(=O)(=O)C1CCOCC1)C(=O)OC(C)(C)C`: 1.64%; for `Cc1nc(COC(=O)c2cccc3c2OCCO3)no1`: -12.1%.
The same measure for `CC1CCN(C(=O)CCN2Cc3ccccc3C[C@H]2C(N)=O)C1` (stereo not given in full): -7.65%.
With `CNC(=O)C1(C)CN(S(=O)(=O)c2cccc(OC)c2)CCO1` (stereo not given), the Percent Effect came to 4.63%.
The same measure for `Cc1nnsc1CN1CC[C@@](O)(C2CCC2)[C@H](C)C1`: -5.82%; for `Cc1cnn(CCCNC(=O)NC(C)C(=O)Nc2ccccc2)c1` (stereo not given): 4.78%.
The same measure for `COc1ncccc1-c1cc(C(N)=O)ccn1`: 1.56%; for `Cc1cc(N2CCCC(N(C)C)C2)n2nc(C)cc2n1` (stereo not given): -1.24%.
As for `CCOCCC(=O)N1CCCC(c2cc(C(F)(F)F)[nH]n2)C1` (stereo not given), the Percent Effect came out at 0.822%.
As for `CNC(=O)CNC(=O)NCc1cc2c(s1)CCC(C)(C)C2`, the Percent Effect was -2.89%.
With `CCC(C)c1csc(NC(=O)Cc2csc(-c3nnc[nH]3)n2)n1` (stereo not given) the figure was 10.5%.
Turning to `c1cn(-c2nccnc2C2CCCN(C3CCOCC3)C2)cn1` (stereo not given), the Percent Effect stood at 10.1%.
The same measure for `CCCNc1cc(-c2c[nH]nc2C2CCN(C(=O)C3CCC3)C2)ccn1` (stereo not given): 43.5%.
With `CCC(C(=O)NC1(C(N)=O)CCCC1)n1cccn1` (stereo not given) the figure was -1.13%; with `CCN(CCCNC(=O)Nc1ccccc1C(C)C)S(C)(=O)=O`, 11%; with `CC(C)c1ccc(CN2CCCC3(CC2)CN(C)C(=O)O3)cc1` (stereo not given), 9.6%.
The same measure for `Cc1nc2n(n1)CC(NCc1c(Cl)ccc3cccnc13)CC2` (stereo not given): 11.7%; for `CCOc1ccc(Oc2cc(CN)ccn2)cc1`: -43.1%; for `CCc1ocnc1C(=O)N1CCC2(CCCN(CC(C)(C)C)C2=O)C1` (stereo not given): 9.83%.

(Values after ChEMBL document CHEMBL3988442, “University of Dundee, Small-Polar-MMV Screening Library” (2021).)
